Our source for the outcome and AC50 values is PubChem BioAssay (EPA / NIEHS).

Inconclusive results are not listed. Active and inactive are the calls of the source. The calls were made as follows, unless noted: active = hit-call score of the fitted dose curve at least 0.9, where 1 is the maximum; inactive = score below 0.9.

Assay [1] is described as follows: ATG_TCF_b_cat_CIS: Attagene CIS-FACTORIAL HepG2 Assay for human T-Cell-Factor with beta-catenin (TCF/b-cat) (AID 2282965). The conditions noted are these: HepG2 TCF/beta-catenin cis-reporter transcription, actives raise or lower the signal. The procedure, abridged: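 Endogenous transcription factor activity is captured through cis-promoter reporter constructs transiently introduced into human HepG2 liver cells. Induced reporter mRNA is measured after 24 h and fitted bidirectionally relative to DMSO.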

Assay [2] can be described thus: ATG_TAL_CIS: Attagene CIS-FACTORIAL HepG2 Assay for human TAL Basal Promoter (AID 2282966).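 Also: background control endpoint measuring basal TAL promoter reporter mRNA not a specific factor.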 As to conditions: HepG2 Attagene cis-factorial TAL promoter reporter; actives raise or lower the signal. The procedure, abridged: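 Fluorescence of labelled reporter cDNA fragments, resolved by capillary electrophoresis, gave the readout. Human HepG2 liver cells carried transiently transfected cis-element reporter units and were treated for 24 hours; activity was fitted bidirectionally against DMSO.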

Assay [3] in a line: ATG_TGFb_CIS: Attagene CIS-FACTORIAL HepG2 Assay for human Transforming Growth Factor (TGF) (AID 2282967). The conditions noted are these: HepG2 Attagene CIS TGFb reporter, mRNA transcription; actives raise or lower the signal. The procedure, abridged:
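Transcript-level reporter readout: HepG2 transfectants, 24 h exposure, RNA to cDNA, reporter-specific PCR, fluorescent primer extension, capillary sizing against ROX standards. Gain- or loss-of-signal relative to DMSO.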

Assay [4] can be described thus: ATG_VDRE_CIS: Attagene CIS-FACTORIAL HepG2 Assay for human Vitamin D Receptor Element (VDRE) (AID 2282968). The conditions noted are these: HepG2 VDRE cis-reporter transcription, actives raise or lower the signal. The gist of the method: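 Reporter mRNA induction, quantified by capillary electrophoresis of fluorescently labelled RT-PCR products, was read 24 h after dosing HepG2 cells carrying transiently transfected cis-regulated reporter units; gain or loss relative to DMSO.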

The target in assay [5] is Nuclear receptor subfamily 1 group I member 3 (Homo sapiens) (UniProt Q14994). Description: ATG_CAR_TRANS: Attagene TRANS-FACTORIAL HepG2 Assay for human Constitutive Androstane Receptor (CAR) (AID 2282969; active = hit-call score of the fitted dose curve at least 0.9, where 1 is the maximum;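 also: activators raise reporter mRNA above DMSO so AC50 marks induction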). As to conditions: HepG2 Attagene TRANS-FACTORIAL CAR reporter. The gist of the method: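 Readout is reporter mRNA induction, quantified by fluorescent primer extension and capillary electrophoresis after RT-PCR. Cells were HepG2 transiently carrying chimeric NR-Gal4 constructs with GAL4-UAS reporters, treated for 24 h; activity scored upward from DMSO.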
Nuclear receptor subfamily 1 group I member 3 (Homo sapiens), sequence (Q14994 whole entry, looked up, the tested form may be a part): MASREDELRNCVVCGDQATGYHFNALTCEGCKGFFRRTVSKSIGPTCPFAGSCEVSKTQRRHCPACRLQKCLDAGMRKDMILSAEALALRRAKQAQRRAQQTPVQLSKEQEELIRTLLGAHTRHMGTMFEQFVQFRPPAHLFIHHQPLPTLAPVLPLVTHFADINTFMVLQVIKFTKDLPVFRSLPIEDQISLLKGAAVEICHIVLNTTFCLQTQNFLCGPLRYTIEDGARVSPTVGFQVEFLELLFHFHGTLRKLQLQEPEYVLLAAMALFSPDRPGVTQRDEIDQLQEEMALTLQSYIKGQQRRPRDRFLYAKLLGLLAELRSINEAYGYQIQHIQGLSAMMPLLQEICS

Assay [6] concerns the target Estrogen receptor (Homo sapiens) (UniProt P03372). Kind of assay: ATG_ERa_TRANS: Attagene TRANS-FACTORIAL HepG2 Assay for human Estrogen Receptor alpha (ERa) (AID 2282970; active = hit-call score of the fitted dose curve at least 0.9, where 1 is the maximum). As to conditions: HepG2 Attagene TRANS ERa GAL4 reporter, mRNA. The gist of the method:
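Human liver HepG2, transient transfection of multiple GAL4-UAS reporter units; TRANS format (exogenous NR-Gal4 chimera). 24 h dosing. Readout: reporter mRNA, RT-PCR, 6-FAM primer extension, HpaI digest, capillary electrophoresis. Positive direction vs DMSO.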

Assay [7] concerns the target X-box-binding protein 1 (Homo sapiens) (UniProt P17861). Kind of assay: ATG_Xbp1_CIS: Attagene CIS-FACTORIAL HepG2 Assay for human X-box Binding Protein 1 (XBP1) (AID 2282972). As to conditions: HepG2 XBP1 cis-element reporter, Attagene multiplex; actives raise or lower the signal. The procedure, abridged:
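HepG2 cells transiently transfected with multiple cis-element reporter units report endogenous TF activity; 24 h exposure, then reporter mRNA measured by RT-PCR, 6-FAM labelling, HpaI digestion and capillary electrophoresis. Bidirectional fitting versus DMSO.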

A short description of assay [8]: ATG_GAL4_TRANS: Attagene TRANS-FACTORIAL HepG2 Assay for GAL4 (Internal Marker) (AID 2282976; active = hit-call score of the fitted dose curve at least 0.9, where 1 is the maximum). As to conditions: HepG2 Attagene TRANS GAL4 internal marker reporter. The gist of the method:
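First, HepG2 cells were transfected with reporter units under GAL4-UAS control. Next, they were treated with chemical for 24 h. Finally, RNA was reverse-transcribed, PCR-amplified, FAM-labelled and resolved by capillary electrophoresis, with induction scored against DMSO.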

The target in assay [9] is Glucocorticoid receptor (Homo sapiens) (UniProt P04150). Kind of assay: ATG_GR_TRANS: Attagene TRANS-FACTORIAL HepG2 Assay for human Glucocorticoid Receptor (GR) (AID 2282978; active = hit-call score of the fitted dose curve at least 0.9, where 1 is the maximum;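 also: activators score as hits since higher reporter transcript over DMSO is fitted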). As to conditions: HepG2 Attagene TRANS GR reporter, mRNA transcription. The gist of the method:
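After 24 h incubation with test chemical, transfected HepG2 cells were lysed for RNA; reporter cDNA was amplified, FAM-labelled, HpaI-digested and sized on a capillary analyser. Signal gain relative to DMSO was scored.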

The target of assay [10] is Oxysterols receptor LXR-alpha (Homo sapiens) (UniProt Q13133). Description: ATG_LXRa_TRANS: Attagene TRANS-FACTORIAL HepG2 Assay for human Liver X Receptor alpha (LXRa) (AID 2282980; active = hit-call score of the fitted dose curve at least 0.9, where 1 is the maximum). As to conditions: HepG2 Attagene TRANS reporter, LXRa transactivation. The procedure, abridged:
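Transfect HepG2 with GAL4-UAS multiplex reporter constructs (TRANS format, chimeric receptor-GAL4); treat 24 h; extract RNA, reverse-transcribe, PCR-amplify, FAM-label, HpaI-digest; resolve fragments by capillary electrophoresis. Upward response vs DMSO.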

Assay [11] addresses Nuclear receptor subfamily 4 group A member 2 (Homo sapiens) (UniProt P43354). Kind of assay: ATG_NURR1_TRANS: Attagene TRANS-FACTORIAL HepG2 Assay for human Nuclear Receptor Related Protein 1 (NURR1) (AID 2282985; active = hit-call score of the fitted dose curve at least 0.9, where 1 is the maximum). The conditions noted are these: HepG2 Attagene TRANS reporter, mRNA readout. The gist of the method: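 Transient transfection of HepG2, human liver cells, with multiple GAL4-UAS reporter transcription units. Cells dosed 24 h, RNA isolated, reverse-transcribed, PCR-amplified, FAM-labelled, HpaI-digested, sized by capillary electrophoresis. DMSO served as negative control.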

For assay [12], the target named is Transcriptional activator Myb (Homo sapiens) (UniProt P10242). Description: ATG_Myb_CIS: Attagene CIS-FACTORIAL HepG2 Assay for human Myeloblastosis (Myb) Proto-Oncogene Transcription Factor (AID 2282986). As to conditions: HepG2 Attagene CIS-FACTORIAL Myb reporter transcription; actives raise or lower the signal. The gist of the method:
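After 24 h of compound dosing, total RNA from transfected HepG2 cells is reverse-transcribed and the reporter sequences amplified, labeled and separated by capillary electrophoresis. Values come from bidirectional fitting against DMSO.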

The target in assay [13] is Steroid hormone receptor ERR1 (Homo sapiens) (UniProt P11474). Description: ATG_ERRa_TRANS: Attagene TRANS-FACTORIAL HepG2 Assay for human Estrogen-Related Receptor alpha (ERRa) (AID 2282971; active = hit-call score of the fitted dose curve at least 0.9, where 1 is the maximum). The conditions noted are these: HepG2 Attagene TRANS reporter, ERRa transactivation. The procedure, abridged: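 Reporter transcript induction was quantified by RT-PCR and capillary electrophoresis of FAM-labelled, HpaI-cut products after 24 h treatment of HepG2 cells carrying transiently transfected GAL4-UAS reporter units and an exogenous ERRa-Gal4 fusion; activity scored as increase over DMSO.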
Steroid hormone receptor ERR1 (Homo sapiens), sequence (P11474 whole entry, looked up, the tested form may be a part): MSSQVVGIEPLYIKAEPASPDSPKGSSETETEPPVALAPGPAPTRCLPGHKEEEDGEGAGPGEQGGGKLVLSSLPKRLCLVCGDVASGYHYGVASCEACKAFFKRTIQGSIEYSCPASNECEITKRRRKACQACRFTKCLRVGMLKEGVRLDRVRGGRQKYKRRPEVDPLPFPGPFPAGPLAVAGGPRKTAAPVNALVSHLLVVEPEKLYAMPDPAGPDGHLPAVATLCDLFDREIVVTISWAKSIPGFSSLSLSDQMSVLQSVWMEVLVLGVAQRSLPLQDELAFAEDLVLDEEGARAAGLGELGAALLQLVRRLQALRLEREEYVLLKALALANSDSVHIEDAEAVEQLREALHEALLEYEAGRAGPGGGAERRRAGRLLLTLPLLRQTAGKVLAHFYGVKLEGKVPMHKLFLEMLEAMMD

The nature of assay [14]: ATG_M_19_TRANS: Attagene TRANS-FACTORIAL HepG2 Assay for M19 Transcription Factor (Internal Marker) (AID 2282974; active = hit-call score of the fitted dose curve at least 0.9, where 1 is the maximum). The conditions noted are these: HepG2 Attagene TRANS-FACTORIAL M19 internal marker reporter. The gist of the method: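 Transfected HepG2 (GAL4-UAS MRTUs), 24 h compound, TriZol RNA, DNase-treated RT, reporter PCR, FAM label, HpaI digest, CE fluorescence; gain vs DMSO.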

The target in assay [15] is Bile acid receptor (Homo sapiens) (UniProt Q96RI1). Kind of assay: ATG_FXR_TRANS: Attagene TRANS-FACTORIAL HepG2 Assay for Farnesoid X Receptor (FXR) (AID 2282979; active = hit-call score of the fitted dose curve at least 0.9, where 1 is the maximum;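 also: hits raise reporter mRNA above DMSO so AC50 marks FXR activation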). As to conditions: HepG2 Attagene TRANS FXR-GAL4 reporter transcription. The gist of the method:
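Transient transfection of HepG2 with multiplexed GAL4-UAS reporter units; exogenous FXR-GAL4 chimera. Dose 24 h → TriZol RNA → oligo(dT) RT → PCR, 6-FAM primer extension, HpaI cut → CE. Gain vs DMSO.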

Assay [16] in a line: ATG_M_32_TRANS: Attagene TRANS-FACTORIAL HepG2 Assay for M32 Transcription Factor (Internal Marker) (AID 2282984; active = hit-call score of the fitted dose curve at least 0.9, where 1 is the maximum;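 also: transcript level of a background control reporter unit measured by RT-PCR and capillary electrophoresis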). As to conditions: HepG2 Attagene TRANS M32 internal marker reporter. The gist of the method: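 Measures reporter mRNA induction in human HepG2 liver cells after 24 h chemical treatment. Transcripts from transiently transfected GAL4-UAS reporter units are amplified, fluorescently labelled and sized by capillary electrophoresis; gain of signal relative to DMSO.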

Assay [17] concerns the target Estrogen-related receptor gamma (Homo sapiens) (UniProt P62508). Description: ATG_ERRg_TRANS: Attagene TRANS-FACTORIAL HepG2 Assay for human Estrogen-Related Receptor gamma (ERRg) (AID 2282977; active = hit-call score of the fitted dose curve at least 0.9, where 1 is the maximum;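 also: hits increase reporter signal over DMSO so potencies reflect activators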). The conditions noted are these: HepG2 Attagene TRANS reporter, ERRg transactivation. The procedure, abridged: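 Transfect HepG2 with multiple GAL4-UAS reporter transcription units; dose chemicals 24 h; isolate RNA, reverse-transcribe with oligo(dT), PCR-amplify, label with 6-FAM, digest with HpaI; size fragments by capillary electrophoresis. DMSO serves as negative control.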

The target in assay [18] is Oxysterols receptor LXR-beta (Homo sapiens) (UniProt P55055). Kind of assay: ATG_LXRb_TRANS: Attagene TRANS-FACTORIAL HepG2 Assay for human Liver X Receptor beta (LXRb) (AID 2282981; active = hit-call score of the fitted dose curve at least 0.9, where 1 is the maximum). The conditions noted are these: HepG2 Attagene TRANS GAL4-LXRb reporter, mRNA. The procedure, abridged:
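Transient transfection HepG2 (multiplexed RTUs, GAL4-UAS); NR-Gal4 chimera; 24 h exposure; RNA → RT-PCR → 6-FAM primer extension → HpaI → CE; increase vs DMSO.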

Assay [19] has as its target Hepatocyte nuclear factor 4-alpha (Homo sapiens) (UniProt P41235). Description: ATG_HNF4a_TRANS: Attagene TRANS-FACTORIAL HepG2 Assay for human Hepatocyte Nuclear Factor 4 alpha (HNF4a) (AID 2282982; active = hit-call score of the fitted dose curve at least 0.9, where 1 is the maximum). As to conditions: HepG2 HNF4a transactivation reporter, mRNA readout. The procedure, abridged:
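Readout is fluorescent reporter-transcript fragments resolved by capillary electrophoresis after RT-PCR from HepG2 cells dosed for 24 h. Cells carried transfected GAL4-UAS reporter constructs measuring exogenous NR-GAL4 chimera activity; DMSO served as baseline.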

Transcriptional activator Myb (Homo sapiens), sequence (P10242 whole entry, looked up): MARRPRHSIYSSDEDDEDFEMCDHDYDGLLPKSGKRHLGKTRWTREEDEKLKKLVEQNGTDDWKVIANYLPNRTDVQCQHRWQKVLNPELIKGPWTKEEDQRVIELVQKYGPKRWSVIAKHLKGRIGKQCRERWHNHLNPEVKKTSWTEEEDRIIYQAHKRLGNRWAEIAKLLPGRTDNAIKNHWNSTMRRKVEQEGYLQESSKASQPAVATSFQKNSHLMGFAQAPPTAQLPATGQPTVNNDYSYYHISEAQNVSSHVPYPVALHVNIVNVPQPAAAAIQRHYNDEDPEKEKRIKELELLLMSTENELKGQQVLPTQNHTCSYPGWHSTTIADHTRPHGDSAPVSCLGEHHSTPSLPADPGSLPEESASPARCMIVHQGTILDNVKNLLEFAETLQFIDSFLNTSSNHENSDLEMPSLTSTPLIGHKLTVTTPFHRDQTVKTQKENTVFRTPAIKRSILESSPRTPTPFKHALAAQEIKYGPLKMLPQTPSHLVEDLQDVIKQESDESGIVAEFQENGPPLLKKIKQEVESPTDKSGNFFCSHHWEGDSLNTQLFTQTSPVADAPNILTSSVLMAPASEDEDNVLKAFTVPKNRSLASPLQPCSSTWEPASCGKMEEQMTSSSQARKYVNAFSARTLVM
Oxysterols receptor LXR-alpha (Homo sapiens), sequence (Q13133 whole entry, looked up, the tested form may be a part): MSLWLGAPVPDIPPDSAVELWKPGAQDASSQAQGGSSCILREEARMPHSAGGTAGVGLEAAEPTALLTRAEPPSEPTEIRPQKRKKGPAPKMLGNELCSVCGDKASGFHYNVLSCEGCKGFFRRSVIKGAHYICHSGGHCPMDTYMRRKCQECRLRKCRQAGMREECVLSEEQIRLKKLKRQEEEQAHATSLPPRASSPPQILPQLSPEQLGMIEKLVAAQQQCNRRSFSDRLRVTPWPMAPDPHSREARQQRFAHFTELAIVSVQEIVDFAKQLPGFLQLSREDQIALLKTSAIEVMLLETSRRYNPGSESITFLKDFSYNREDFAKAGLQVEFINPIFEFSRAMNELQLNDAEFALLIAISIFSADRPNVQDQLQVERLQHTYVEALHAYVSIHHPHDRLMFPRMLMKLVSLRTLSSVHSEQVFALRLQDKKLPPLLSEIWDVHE
Nuclear receptor subfamily 4 group A member 2 (Homo sapiens), sequence (P43354 whole entry, looked up, the tested form may be a part): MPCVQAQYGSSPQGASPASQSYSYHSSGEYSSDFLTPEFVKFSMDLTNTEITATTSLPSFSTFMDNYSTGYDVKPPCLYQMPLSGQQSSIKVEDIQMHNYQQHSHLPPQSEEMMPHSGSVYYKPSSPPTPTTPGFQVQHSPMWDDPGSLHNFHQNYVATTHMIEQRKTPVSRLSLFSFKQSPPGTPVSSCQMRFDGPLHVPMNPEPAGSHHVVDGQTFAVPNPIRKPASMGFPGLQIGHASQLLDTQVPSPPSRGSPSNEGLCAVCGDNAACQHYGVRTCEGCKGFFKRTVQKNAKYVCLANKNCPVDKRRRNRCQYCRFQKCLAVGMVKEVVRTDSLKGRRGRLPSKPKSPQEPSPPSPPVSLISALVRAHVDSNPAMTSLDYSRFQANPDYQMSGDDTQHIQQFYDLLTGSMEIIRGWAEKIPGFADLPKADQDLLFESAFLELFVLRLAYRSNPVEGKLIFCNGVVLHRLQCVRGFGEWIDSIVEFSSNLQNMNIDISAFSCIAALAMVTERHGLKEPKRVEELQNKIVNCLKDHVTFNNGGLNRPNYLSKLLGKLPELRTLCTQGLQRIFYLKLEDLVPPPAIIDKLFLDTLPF
X-box-binding protein 1 (Homo sapiens), sequence (P17861 whole entry, looked up): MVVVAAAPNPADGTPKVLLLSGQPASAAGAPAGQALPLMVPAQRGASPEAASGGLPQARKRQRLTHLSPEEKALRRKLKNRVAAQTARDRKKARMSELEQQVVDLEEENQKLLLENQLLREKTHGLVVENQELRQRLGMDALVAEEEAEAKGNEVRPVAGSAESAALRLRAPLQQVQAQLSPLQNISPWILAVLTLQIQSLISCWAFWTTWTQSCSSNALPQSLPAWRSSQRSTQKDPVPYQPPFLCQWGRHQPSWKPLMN
Estrogen receptor (Homo sapiens), sequence (P03372 whole entry, looked up, the tested form may be a part): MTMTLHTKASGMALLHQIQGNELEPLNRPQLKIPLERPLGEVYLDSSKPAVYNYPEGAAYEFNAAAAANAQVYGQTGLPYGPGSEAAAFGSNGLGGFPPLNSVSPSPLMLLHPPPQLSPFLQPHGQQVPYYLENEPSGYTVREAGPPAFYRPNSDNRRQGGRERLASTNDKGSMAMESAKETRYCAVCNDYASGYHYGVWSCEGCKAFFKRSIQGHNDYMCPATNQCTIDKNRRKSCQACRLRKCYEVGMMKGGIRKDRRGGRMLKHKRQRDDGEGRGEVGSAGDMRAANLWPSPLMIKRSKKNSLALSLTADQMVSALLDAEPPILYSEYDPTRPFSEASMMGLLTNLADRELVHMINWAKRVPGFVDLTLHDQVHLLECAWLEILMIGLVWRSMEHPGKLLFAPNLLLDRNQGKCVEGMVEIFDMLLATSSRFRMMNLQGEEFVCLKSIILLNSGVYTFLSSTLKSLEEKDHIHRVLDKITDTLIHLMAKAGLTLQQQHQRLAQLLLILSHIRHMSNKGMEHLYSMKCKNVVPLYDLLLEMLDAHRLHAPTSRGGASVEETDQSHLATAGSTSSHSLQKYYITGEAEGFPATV
Oxysterols receptor LXR-beta (Homo sapiens), sequence (P55055 whole entry, looked up, the tested form may be a part): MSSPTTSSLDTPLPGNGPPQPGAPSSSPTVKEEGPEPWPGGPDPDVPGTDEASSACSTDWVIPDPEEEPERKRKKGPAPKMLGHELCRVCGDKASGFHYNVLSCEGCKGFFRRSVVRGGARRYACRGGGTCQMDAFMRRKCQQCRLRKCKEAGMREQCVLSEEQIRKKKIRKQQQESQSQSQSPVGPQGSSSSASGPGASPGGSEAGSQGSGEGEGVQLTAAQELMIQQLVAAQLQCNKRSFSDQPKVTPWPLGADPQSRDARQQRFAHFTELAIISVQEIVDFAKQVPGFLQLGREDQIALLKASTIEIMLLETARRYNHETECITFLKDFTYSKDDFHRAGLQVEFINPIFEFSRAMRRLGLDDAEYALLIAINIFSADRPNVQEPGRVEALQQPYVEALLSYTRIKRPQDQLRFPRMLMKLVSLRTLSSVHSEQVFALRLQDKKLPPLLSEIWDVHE
Hepatocyte nuclear factor 4-alpha (Homo sapiens), sequence (P41235 whole entry, looked up, the tested form may be a part): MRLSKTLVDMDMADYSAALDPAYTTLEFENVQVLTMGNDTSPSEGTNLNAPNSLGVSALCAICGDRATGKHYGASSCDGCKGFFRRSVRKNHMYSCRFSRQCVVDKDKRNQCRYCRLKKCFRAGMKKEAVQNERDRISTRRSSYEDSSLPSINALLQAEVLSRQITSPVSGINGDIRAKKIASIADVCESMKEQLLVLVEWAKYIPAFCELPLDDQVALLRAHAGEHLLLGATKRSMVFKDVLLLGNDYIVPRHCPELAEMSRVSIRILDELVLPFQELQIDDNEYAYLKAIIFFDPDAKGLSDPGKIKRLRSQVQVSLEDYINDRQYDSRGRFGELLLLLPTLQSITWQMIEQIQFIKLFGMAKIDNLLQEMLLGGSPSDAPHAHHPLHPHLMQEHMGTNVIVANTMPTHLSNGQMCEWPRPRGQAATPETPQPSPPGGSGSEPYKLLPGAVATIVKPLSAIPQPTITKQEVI
Estrogen-related receptor gamma (Homo sapiens), sequence (P62508 whole entry, looked up, the tested form may be a part): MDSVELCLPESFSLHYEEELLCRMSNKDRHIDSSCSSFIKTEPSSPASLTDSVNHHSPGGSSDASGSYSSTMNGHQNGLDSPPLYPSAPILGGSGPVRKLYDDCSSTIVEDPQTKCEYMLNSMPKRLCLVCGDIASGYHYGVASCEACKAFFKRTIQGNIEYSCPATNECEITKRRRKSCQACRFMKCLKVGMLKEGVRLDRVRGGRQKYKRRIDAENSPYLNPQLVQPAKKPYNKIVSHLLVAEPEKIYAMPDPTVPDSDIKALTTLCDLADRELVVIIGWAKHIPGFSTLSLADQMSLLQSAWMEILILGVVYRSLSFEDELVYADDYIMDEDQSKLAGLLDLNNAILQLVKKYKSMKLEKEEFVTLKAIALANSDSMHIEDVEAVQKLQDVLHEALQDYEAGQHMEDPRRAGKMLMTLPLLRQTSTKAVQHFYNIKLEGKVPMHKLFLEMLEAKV

Turning to `CCCCC(CC)COC(=O)CC(C(=O)OCC(CC)CCCC)S(=O)(=O)O` (stereo not given), the call in [1], in [2], in [3], in [4], in [5] and in assay [6] was inactive. In addition, the outcome in [7], in assay [8], in assay [9], in [10], in assay [11] and in assay [12] was inactive.
For `CCOC(=O)C(C)(C)Oc1ccc(Cl)cc1`, the call in [1], in [2], in assay [3], in [4], in [6] and in assay [13] was inactive. Further, the result in assay [7], in assay [14], in [8], in [15], in [10] and in [16] was inactive. Also, the compound was called inactive in [11] and in [12].
As to `CCCCCC(=O)O`, the outcome in assay [1], in [2], in assay [3], in [4], in [6] and in assay [13] was inactive. In addition, the call in assay [7], in assay [14], in assay [17], in [18], in [19] and in assay [11] was inactive. For the same compound, the compound was classed as inactive in assay [12].
With `Oc1ccc2c(c1)OC[C@@H](N1CCC(O)(c3ccc(F)cc3)CC1)[C@H]2O`, the result in assay [1], in assay [2], in assay [5], in [7], in [19] and in assay [11] was inactive. For the same compound, in assay [12], the result was inactive. Also, the AC50 in assay [3] was 64.6 µM (active); in assay [4], 30.1 µM (active); in [6], 6.61 µM (active).
With `CCNc1cccc(C)c1`, the result in assay [1], in assay [2], in [3], in assay [4], in assay [5] and in assay [7] was inactive. The result in assay [17], in assay [10], in assay [18], in assay [11] and in [12] was inactive.
